Abeta rescue: qHTS for compounds that reverse cellular toxicity of Amyloid beta (A-beta) peptide in yeast: Primary Screen. yeast expressing A-beta42, growth rescue, OD600, 48 h; response scale: 0% DMSO, 100% iron-clioquinol control. Potency, µM (highest dose often 46.1 µM), actives largely listed as activators. 410,000 compounds, 0.063% hits; also: nearly all actives have a fitted effect of over 55% in size
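Yeast A-beta toxicity model in growth medium with pinned compounds, 48 h at 30 C; growth read as absorbance at 600 nm. Normalized to FeCl3/clioquinol equimolar mix (positive) and DMSO (negative).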
FUS yeast rescue: qHTS for Suppressors of FUS Proteinopathy: Primary screen using FUS-linked yeast assay. S. cerevisiae FUS-expressing, growth rescue, OD600, 24 h. Potency, µM (top dose mostly 76.6 µM), actives largely listed as activators. 390,000 compounds, 0.24% hits;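 also: plate controls were DMSO vehicle for no effect and reference control for full effect; nearly all actives have a fitted effect of over 55% in size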
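Galactose (2%) drives FUS expression in yeast precultured in raffinose; seeding density OD 0.005. Test compounds incubated 24hr at 30C and 99% humidity before absorbance at 600 nm was measured.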
TDP-43 yeast inh: qHTS of TDP-43 Inhibitors; Potency, µM (highest dose often 46.1 µM), inactives show top-dose growth rescue (activation), usual class: activators; 410,000 compounds, 1.8% hits; TDP-43 expressing yeast growth rescue, BacTiter-Glo, 24 h; also: % of control where 0% means no effect; nearly all actives have a fitted effect of over 50% in size
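Readout is BacTiter-Glo luminescence of cell growth, so inhibitors register as activators. TDP-43-expressing yeast at OD600=0.02 in galactose medium, after raffinose pregrowth to mid-log, were incubated with compound for 24 hr at 30 deg C.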
aSyn yeast inh: qHTS of alpha-syn Inhibitors; Yeast expressing alpha-synuclein, growth rescue, BacTiter-Glo, 24 h; Potency, µM (top dose mostly 46.1 µM), inactives show top-dose growth rescue (activation), actives largely listed as activators; 370,000 compounds, 0.14% hits; also: % of control where 0% means no effect; nearly all actives have a fitted effect of over 65% in size
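Galactose-induced alpha-syn yeast (OD600=0.02, raffinose-pregrown) + pinned cpd, 24 hr, 30 deg C; growth by BacTiter-Glo luminescence. Growth restoration scores as activation.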
Mito fusion yeast: qHTS Assay for Small Molecule Inhibitors of Mitochondrial Division or Activators of Mitochondrial Fusion. AID 485298, 2010. Potency, µM (series often up to 46.1 µM), for the others: at the top dose growth rescue (activation), hits mostly activators. S. cerevisiae fusion-defective mutant growth rescue, CellTiterGlo 48 h. 320,000 compounds, 0.23% hits; also: % of control where 0% means no effect; nearly all actives have a fitted effect of over 45% in size
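Compounds are tested for their ability to restore growth of mitochondrial fusion-defective yeast strains at non-permissive 37C in YPEG medium over 48 hours. Viability is quantified by luciferase luminescence.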
* = called active by the depositor; i = inactive; ? = inconclusive; . = no result shown; [ ] = another dose, or the depositor's remark. The list is not random: actives were taken first. Their share in the collection is about 2.2%. Calls follow the shape of the dose curve; as a rule, active = well fitted curve in the direction sought with a large enough effect; inconclusive = small, poorly fitted or top-dose-only effect, or another doubt; inactive = no such curve, though single readings can be large; an effect the other way counts as inactive or inconclusive. Potency is read from the fitted curve at half-maximal effect.

SMILES	Abeta rescue	FUS yeast rescue	TDP-43 yeast inh	aSyn yeast inh	Mito fusion yeast
Cc1cccc(C2=NN(c3ccc(Br)cc3)[C@@H](C(=O)N3CCOC3=O)[C@@H]2C)c1	i	i	11%	?	.
OC(Cn1cncn1)(c1ccc(F)cc1)c1ccc(Cl)cc1 (stereo not given)	i	i	?	28%	7.1µM*
COc1ccc(C(O)c2nc(-c3ccc4ccccc4c3)cs2)cc1 (stereo not given)	i	i	3%	3.5µM*	.
Cc1cccc(C)c1NC(=O)c1ccc(-c2cc(F)ccc2F)o1	i	i	11µM*	-1%	.
O=S(=O)(NCc1ccco1)c1ccc2ccccc2c1	i	i	?	0%	-2%
CCCCSc1nsc(NC(C)=O)n1	i	i	13µM*	.	3%
Cc1nc2nc(CNC(=O)OC(C)(C)C)nn2c(C)c1CCC(=O)NCc1ccc(F)cc1	i	i	?	.	.
O=C(COC(=O)c1ccccc1Br)NCCc1ccc(F)cc1	i	.	20µM*	19%	3%
O=C(/C=C/c1cccs1)NC(=S)NNC(=O)Cc1cccs1	?	i	11µM*	?	-12%
COC(=O)C(=Cc1ccccc1[N+](=O)[O-])C(=O)OC	i	i	16µM*	0%	-61%
Cc1ccc(-c2csc3ncnc(Cl)c23)cc1	i	i	16µM*	3%	-11%
COc1ccc(S(=O)(=O)N2CCCCCC2)cc1C(=O)OCc1cccc(OC)c1OC	i	i	18%	1%	13%
Cc1ccc(SCCNC(=O)/C=C/c2ccc([N+](=O)[O-])cc2)cc1	i	i	19%	18%	16µM*
CS(=O)(=O)N(Cc1nc(-c2ccc(F)cc2)no1)c1ccccc1Cl	i	i	22µM*	19%	15%
CC1CCN(c2cc(N)c(Cl)cc2[N+](=O)[O-])CC1	i	i	18µM*	?	-8%
COc1cccc(NC(=O)N2CCc3nc(NCc4cccc(Oc5ccccc5)c4)ncc3C2)c1	i	?	21%	?	.
Cc1cccc2sc(N(Cc3cccnc3)C(=O)c3cccs3)nc12	i	i	32µM*	.	.
Cc1ccc(Nc2nc(-c3sc(N)nc3C)cs2)cc1	i	?	16%	-20%	-11%
COc1cc(S(C)=O)ccc1-c1nc2ncccc2[nH]1 (stereo not given)	i	i	7%	0%	-2%
CCCCN(CCCC)S(=O)(=O)c1ccc(NC(=O)c2c(-c3ccccc3)noc2C)cc1	i	i	-19%	.	.
Cc1nc(Nc2ccc3c(c2)OCCO3)c2c(C)c(C)sc2n1	i	?	11µM*	13%	3%
COc1ccc(C2CC2/C(C)=N/OC(=O)C2CC2)cc1 (stereo not given)	i	i	14µM*	-20%	29%
CC(c1ccccc1)n1cc2c(c1-c1ccccc1Br)c(=O)n(C)c(=O)n2C (stereo not given)	i	?	14µM*	.	.
O=C(NCC(F)(F)F)c1[nH]c(C(F)(F)F)nc1-c1ccccc1	i	i	16%	-8%	.
CCC1Nc2ncnc(N3CCc4ccccc4C3)c2N(Cc2ccc(Cl)cc2)C1=O (stereo not given)	i	?	7%	17%	.
SMILES	Abeta rescue	FUS yeast rescue	TDP-43 yeast inh	aSyn yeast inh	Mito fusion yeast
O=C(Nc1ccccc1Cl)C1CCN(c2nc3ccccc3[nH]2)CC1	i	i	20%	.	.
O=C(NNc1nc2ccc(Cl)cc2s1)c1cc(-c2cccs2)nc2ccccc12	?	i	4.5µM*	?	-7%
CCCN1C(=O)/C(=C/c2ccc(N3CCOCC3)cc2)NC1=S	i	i	-2%	-13%	5%
Cc1c(C(C)(C)O)[nH]c2ccc(C(F)(F)F)cc12	18µM*	i	35µM*	5%	2%
O=C(Cc1ccccc1)NC(=S)Nc1ccc(OC(F)F)cc1	11µM*	i	25%	-7%	0%
COc1cc2nc(C#N)nc(N)c2cc1OC	.	.	.	1%	.
Cc1cccc(N=c2c([N+](=O)[O-])nn(-c3ccc(Cl)cc3)n2O)c1	i	i	?	1%	-2%
COc1ccc2c(c1)N=CN1CCc3c([nH]c4ccccc34)C3=NCC[C@@]321	.	i	.	.	.
CCOc1ccc(CCNC(=O)c2cnc3c(-c4ccccc4)c(C)nn3c2C)cc1OCC	i	i	4%	.	.
CCOC(=O)c1cccc(NC(=O)CSc2ncc3c(n2)-c2ccc(Cl)cc2N(Cc2ccccc2)S3(=O)=O)c1	i	i	-32%	.	.
Cc1ccc(CC(SCc2ccccc2)C(=O)O)cc1C (stereo not given)	i	i	11µM*	7%	10%
Cc1nnc(N2CCN(C(=O)Nc3cc(F)ccc3F)CC2)c2nn(-c3ccc(Cl)cc3)c(C)c12	i	i	18%	.	.
CCC[C@H]1[C@@H](NC(=O)c2ccc(Cl)c(C(F)(F)F)c2)CC[C@@]23CCCN2C(=O)CCC[C@@H]13	.	i	.	.	.
Clc1ccc(OCc2nnnn2-c2ccccc2)cc1	i	.	13µM*	4%	4%
Cc1cccc(C)c1NC(=O)c1ccc(-c2ccc(Cl)cc2Cl)o1	i	i	21%	0%	?
CCOc1ccc(-c2[nH]ncc2Oc2ccccc2OCC)c(O)c1	i	i	18µM*	?	12%
COC1C(CO)OC(n2c3c(Cl)cccc3c3c4c(c5c6cccc(Cl)c6[nH]c5c32)C(=O)NC4=O)C(O)C1O (stereo not given)	i	.	11%	0%	.
CCOc1ccc(C(=O)O/N=C(\N)c2ccccn2)cc1OCC	i	i	32µM*	0%	-3%
Cc1nc2ccccc2n1C(=O)c1ccccc1[N+](=O)[O-]	i	.	20µM*	-1%	7%
COc1cccc(C(O)c2nc(-c3ccccc3)cs2)c1 (stereo not given)	i	i	16µM*	21%	.
CCCCCCSc1nsc(NC(C)=O)n1	i	i	?	2%	18%
Cc1ccc(Nc2nc(COC(=O)C3CC3)cs2)cc1	i	i	13µM*	-24%	4%
CC12CCC(=O)C=C1CCC1C2C(O)CC2(C)C(c3csc(N)n3)CCC12 (stereo not given)	i	?	-13%	2%	.

Screens: PubChem BioAssay, National Center for Advancing Translational Sciences (NCATS)
